The values that follow come from PubChem BioAssay (NCATS).

Results filed as inconclusive are left out. A call without a number means that no potency is given here. Active and inactive are the calls of the source. Calls come from the whole dose curve; as a rule, active = well fitted inhibition curve with a large enough effect; inconclusive = small, poorly fitted or top-dose-only effect; inactive = flat fitted curve, though single readings scatter.

One test concerns HACAT. Description: qHTS assay to identify novel small-molecules to repurpose for Merkel cell carcinoma treatment (AID 1296009). Note: nearly all actives have a fitted effect of over 60% in size. To be noted: MCC and control cell lines, CellTiter-Glo viability, 72 h; at 44.8 µM (top of the series) unless noted. The method in brief: (§1)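 Luminescence from CellTiter-Glo, read 10 min after addition at room temperature, reported viability following a 72 hr, 37 degree celsius treatment with NPC or MIPE compounds in titration; values normalized to plate controls.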
Regarding `O=C(NCCCCN1CCN(c2cccc(Cl)c2Cl)CC1)c1cc2ccccc2s1`, the result was inactive.
On the same count and under the same terms, with `CNc1nc(NCc2ccc(NS(C)(=O)=O)cc2Cl)cc(-c2ccccn2)n1` the entry was “inactive”; with `O=S(=O)(c1ccccc1)N(CC(F)(F)F)c1ccc(C(O)(C(F)(F)F)C(F)(F)F)cc1`, “inactive”.
The same measure, in the same setting: to `Cc1cc(C)cc(-c2cnc3cc(Cl)c(-c4cccc(O)c4)cc3c2OCCCN)c1` belongs “inactive”; to `Cc1nc(Nc2ccc(F)cc2)nc(N2CCc3ccccc3C2C)c1C` (configuration not stated), “inactive”; to `COc1cc2c(cc1-c1c(C)noc1C)ncc1[nH]c(=O)n(C(C)c3ccccn3)c12` (configuration not stated), “inactive”.
Turning to `CC(C)C[C@@H](C(=O)N[C@@H](Cc1ccc(OCc2ccccc2)cc1)C(=O)NC(C)(C)C)N(C)Cc1ccc(C(C)(C)C)cc1`, the result was inactive.

In the next test the test system is NIH3T3. The test is described as above. As to conditions: MCC and control cell lines, CellTiter-Glo viability, 72 h; series mostly up to 44.8 µM. A digest of the protocol:
as §1
For `C/C=C/[C@@H]1C=C[C@@H]2C[C@H](C)CC[C@H]2[C@]1(C)/C(O)=C1/C(=O)[C@@H](CO)N(C)C1=O`, the Potency entry is “inactive”.
Same read-out and setting: to `CCCc1cc(C)n(C)c(=O)c1CN(C)C(=O)c1cc(-c2ccc(N3CCN(C(C)C)CC3)nc2)cc2c1cnn2C(C)C` belongs “inactive”; to `COC(=O)c1cc(Br)cnc1N1CCC(NC2CCCCC2)C(O)C1` (configuration not stated), “inactive”.
On to `CO[C@H]1[C@@H](O)[C@H](O[C@H]2CC[C@@]3(C)C(CCC4C3CC[C@]35COC6(COC(=O)C6)C3CCC45O)C2)O[C@@H](C)[C@@H]1OC1OC(CO)C(OC2OC(CO)C(O)C(O)C2O)C(O)C1O` (some centres not stated), for which the outcome is “inactive [at 9.27 µM]”.
As for `CC1(C)CCC(C)(C)c2cc(C#Cc3ccc(C(=O)O)cc3)ccc21`, the Potency result was “inactive”.
